Source: PubChem BioAssay
IL1B secr inh – inflammasome signaling inhibition, IL-1 beta readout. THP-1 LPS/ATP IL-1B secretion, AlphaLISA, 16 h; hits give low values. activity change, % at 57.5 µM. 360,000 tested, 4.7% active; in the data active means activity change below about -50%; inconclusive means mostly about -30% to -49%
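THP-1 cells pretreated 1 hr with compounds (up to 57.5 uM final), then stimulated with LPS (250 ng/mL final) plus ATP (1.25 mM final); secreted IL-1B measured by AlphaLISA after 16 hr, decreased signal indicating inhibition.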
CtBP-E1A inh – inhibitors of CtBP/E1A interaction; activity change, % (test concentration not listed); 340,000 tested, 0.49% active; AlphaScreen GST-E1A/His-CtBP binding, 1536-well; hits give low values; in the data active means activity change below about -65%; inconclusive means mostly about -30% to -63%
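GST-E1A and His-tagged CtBP (125 nM each as 5X stock) were preincubated with pin-transferred compound for 2 h at 37 °C in the dark, then glutathione donor and nickel acceptor beads were added for 1 h before AlphaScreen reading.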
DT40 TDP1 no CPT – qHTS for Inhibitors of human tyrosyl-DNA phosphodiesterase 1 (TDP1): qHTS in cells in absence of CPT. DT40 Tdp1-/- hTDP1 cells, no CPT, ATP luminescence, 48 h. Potency, µM (doses to about 46.2 µM), for inactives: at the top dose activity change, negative = growth inhibition, actives largely listed as inhibitors. 420,000 tested, 15% active. AID 686978, 2013; further: potency means the concentration at half of the fitted maximal effect; nearly all actives have a fitted effect of over 55% in size
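Compound effects on proliferation are scored in DT40 Tdp1-/-;hTDP1 cells in the absence of CPT. ATP levels (CellTiter-Glo luminescence) are recorded after a ≥48 hr, 37 °C incubation.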
TDP1 block – inhibitors of human tyrosyl-DNA phosphodiesterase TDP1. recombinant TDP1, AlphaScreen DNA substrate cleavage. 350,000 tested, 0.28% active. Potency, µM (series often up to 130 µM), for inactives: at the top dose activity change, negative = inhibition, most hits filed as inhibitors. Q9NUW8. AID 485290; further: potency means the concentration at half of the fitted maximal effect; nearly all actives have a fitted effect of over 40% in size
Target sequence (Q9NUW8 whole entry, looked up): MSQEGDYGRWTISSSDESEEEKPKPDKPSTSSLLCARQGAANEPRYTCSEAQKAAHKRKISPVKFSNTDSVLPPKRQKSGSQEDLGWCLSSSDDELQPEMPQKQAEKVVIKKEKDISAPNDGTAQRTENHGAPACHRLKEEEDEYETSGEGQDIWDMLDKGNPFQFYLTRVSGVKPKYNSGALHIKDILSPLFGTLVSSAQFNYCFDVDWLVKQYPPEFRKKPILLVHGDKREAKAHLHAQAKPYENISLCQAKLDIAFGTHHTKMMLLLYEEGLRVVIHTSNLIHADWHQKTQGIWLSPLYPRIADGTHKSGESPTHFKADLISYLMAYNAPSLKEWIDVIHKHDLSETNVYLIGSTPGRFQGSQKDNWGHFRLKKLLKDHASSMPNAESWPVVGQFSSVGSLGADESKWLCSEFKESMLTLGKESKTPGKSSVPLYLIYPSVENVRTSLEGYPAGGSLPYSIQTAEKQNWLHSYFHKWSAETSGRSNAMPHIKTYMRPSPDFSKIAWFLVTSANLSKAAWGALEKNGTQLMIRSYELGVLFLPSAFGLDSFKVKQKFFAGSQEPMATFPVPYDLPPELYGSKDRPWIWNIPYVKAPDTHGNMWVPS
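Signal: AlphaScreen proximity between streptavidin donor and anti-FITC acceptor beads on intact substrate. Reaction: Tdp1 1 nM, substrate 15 nM final, 5 min RT after 15 min compound preincubation.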
TDP1 cell CPT – growth inhibition of DT40 Tdp1-/-;hTDP1 cells with camptothecin (screen for TDP1 inhibitors); chicken DT40 Tdp1-/-;hTDP1 cells + 20 nM CPT, ATP luminescence, 48 h; Potency, µM (top dose mostly 46.2 µM), for inactives: at the top dose activity change, negative = growth inhibition, most hits filed as inhibitors; 420,000 tested, 12% active; AID 686979; further: potency means the concentration at half of the fitted maximal effect; nearly all actives have a fitted effect of over 55% in size
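Chicken DT40 Tdp1-/- cells complemented with human TDP1, 400 cells/well, exposed to compounds plus 20 nM camptothecin for at least 48 h at 37 C; viability read as ATP content by CellTiter-Glo luminescence.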
Six1-Eya2 blk – Six1/Eya2 interaction inhibition | Q15475+O00167 | AlphaScreen GST-Six1/His-Eya2 binding, biochemical; hits give low values | activity change, % (concentration not given with the values) | 360,000 tested, 0.56% active | AID 651725; in the data active means activity change below about -65%; inconclusive means mostly about -30% to -63%
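GST-Six1 + His-Eya2 (5X stock: 250/500 nM); Tris pH 8.0, 300 mM NaCl, 0.05% BSA, 0.02% Tween 20; GSH donor/Ni acceptor beads; 1 h 37 °C dark; AlphaScreen readout.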
An asterisk follows results filed as active. The list is not random: actives were taken first. Their share in the collection is about 18%. Unless noted, the call rests on the fitted dose curve; in most records, active means well fitted curve in the direction sought with a large enough effect; inconclusive means small, poorly fitted or top-dose-only effect, or another doubt; inactive means no such curve, though single readings can be large; an effect the other way counts as inactive or inconclusive. On the % scale 0 is the no-effect control and ±100 the full control effect.

Screening O=C(CN1CC[n+]2c(-c3cccs3)csc21)c1ccc(-c2ccccc2)cc1 returned IL1B secr inh -89*, CtBP-E1A inh 3, DT40 TDP1 no CPT 8.2µM*, TDP1 block 5%, TDP1 cell CPT 9.2µM* and Six1-Eya2 blk -19.
CCC(C)C(N)C(=O)N1CCCC1C(=O)NC(C(=O)O)C(C)CC (stereo not drawn) was read as IL1B secr inh 0, CtBP-E1A inh 25, DT40 TDP1 no CPT 1%, TDP1 cell CPT 0% and Six1-Eya2 blk 28.
`NC(=S)NN=Cc1c[nH]c2nccnc12` gave IL1B secr inh 51, CtBP-E1A inh -24, DT40 TDP1 no CPT 13µM*, TDP1 cell CPT 16µM* and Six1-Eya2 blk -66*.
CCc1c(C)nc(SCC(=O)N2CCN(c3ccccc3)CC2)[nH]c1=O was read as IL1B secr inh 37, CtBP-E1A inh -1, DT40 TDP1 no CPT inconclusive, TDP1 block 5%, TDP1 cell CPT -1% and Six1-Eya2 blk 3.
Screening Cc1ccccc1C(C)(O)c1cnc(C)n1Cc1ccccc1 (stereo not drawn) returned IL1B secr inh -4, CtBP-E1A inh -3, DT40 TDP1 no CPT 12µM*, TDP1 cell CPT 21µM* and Six1-Eya2 blk -2.
Screening O=C(COc1ccc(-c2ccccc2)cc1)N/N=C/c1cccnc1 returned IL1B secr inh 8, DT40 TDP1 no CPT inconclusive, TDP1 block 5%, TDP1 cell CPT inconclusive and Six1-Eya2 blk 0.
O=C(NCc1ccccc1)C(c1ccccc1)n1c(=O)c(-c2ccco2)nc2ccccc21 (stereo not drawn) was read as IL1B secr inh -19, CtBP-E1A inh 3, DT40 TDP1 no CPT 21µM*, TDP1 cell CPT inconclusive and Six1-Eya2 blk -20.
Screening O=C1C2CCCN2C(c2ccc(F)cc2)N1c1ccc(Cl)cc1 (stereo not drawn) returned IL1B secr inh -15, CtBP-E1A inh -8, DT40 TDP1 no CPT -16%, TDP1 block 0%, TDP1 cell CPT 6% and Six1-Eya2 blk 6.
Screening Cc1noc(C)c1-c1ccc(C(=O)Nc2ccccc2)c2occc12 returned IL1B secr inh -5, CtBP-E1A inh -20, DT40 TDP1 no CPT inconclusive, TDP1 cell CPT 26µM* and Six1-Eya2 blk -22.
`COc1ccc(CN(C)C(=O)c2cc(-c3ccc(OC)c(OC)c3)nc3ccccc23)c(OC)c1` gave IL1B secr inh -3, CtBP-E1A inh -8, DT40 TDP1 no CPT 18µM*, TDP1 block 6%, TDP1 cell CPT 16µM* and Six1-Eya2 blk -17.
Screening O=C(c1ccccc1)[C@@H]1[C@@H]2C(=O)N(c3ccc(F)cc3)C(=O)[C@@H]2C2CCCN21 (stereo partly drawn) returned IL1B secr inh -59*, DT40 TDP1 no CPT inconclusive, TDP1 block 8%, TDP1 cell CPT inconclusive and Six1-Eya2 blk -1.
Screening COc1ccc(/C=C/C(=O)c2cc(Cl)cc(Cl)c2O)c(OC)c1 returned IL1B secr inh -13, CtBP-E1A inh 5, DT40 TDP1 no CPT inconclusive, TDP1 block 4%, TDP1 cell CPT -10% and Six1-Eya2 blk 3.
COC(=O)C1=C(C)Nc2nc3ccccc3n2C1c1ccccc1F (stereo not drawn) was read as IL1B secr inh 11, CtBP-E1A inh 0, DT40 TDP1 no CPT inconclusive, TDP1 cell CPT inconclusive and Six1-Eya2 blk 3.
Screening COCCn1c(SCC(=O)Nc2ccc(C(C)=O)cc2)nnc1-c1ccco1 returned IL1B secr inh 7, CtBP-E1A inh 0, DT40 TDP1 no CPT -26%, TDP1 block 9%, TDP1 cell CPT -1% and Six1-Eya2 blk 20.
Screening COc1ccccc1NC(=O)C(C)OC(=O)C(C)SCC(=O)Nc1ccc(C)cc1 (stereo not drawn) returned IL1B secr inh 17, CtBP-E1A inh 8, DT40 TDP1 no CPT inconclusive, TDP1 block 6%, TDP1 cell CPT inconclusive and Six1-Eya2 blk -6.
For Brc1ccc(CN2C3=NCCCN3c3ccccc32)cc1 the results were IL1B secr inh -55*, CtBP-E1A inh -19, DT40 TDP1 no CPT inconclusive, TDP1 block 3%, TDP1 cell CPT 16µM* and Six1-Eya2 blk 3.
Screening COc1ccc2c(c1OC)C(=O)OC2n1c(O)c(N=NC(C)=O)c2ccccc21 (stereo not drawn) returned IL1B secr inh 15, CtBP-E1A inh 3, DT40 TDP1 no CPT -22%, TDP1 block 3%, TDP1 cell CPT -24% and Six1-Eya2 blk 0.
Screening CCC(=O)N1CCN(c2nnc(-c3ccccc3)c3ccccc23)CC1 returned IL1B secr inh -13, CtBP-E1A inh 0, DT40 TDP1 no CPT -22%, TDP1 cell CPT -3% and Six1-Eya2 blk -9.
For O=C(Nc1cccc(S(=O)(=O)N2CCCCC2)c1)c1ccc2ccccc2n1 the results were IL1B secr inh -14, CtBP-E1A inh -16, DT40 TDP1 no CPT 21µM*, TDP1 block -3%, TDP1 cell CPT 29µM* and Six1-Eya2 blk -9.
Screening COc1ccc(-n2cc(CNC3CCC(O)CC3)c(-c3cccc(F)c3)n2)cc1 (stereo not drawn) returned IL1B secr inh -28, CtBP-E1A inh 3, DT40 TDP1 no CPT 21µM*, TDP1 block 3%, TDP1 cell CPT 21µM* and Six1-Eya2 blk -6.
COc1ccc(NC(=S)N2CCC(NC(=O)c3ccccc3C)CC2)cc1 was read as IL1B secr inh -20, CtBP-E1A inh 1, DT40 TDP1 no CPT -8%, TDP1 cell CPT -2% and Six1-Eya2 blk -4.
`Cc1cccc(COC[C@H](CC(C)C)N2CCN(C(=O)c3ccc(C(C)(C)C)cc3)CCC2=O)c1` gave IL1B secr inh -70*, CtBP-E1A inh -1, DT40 TDP1 no CPT inconclusive, TDP1 cell CPT inconclusive and Six1-Eya2 blk 1.
COc1cc(C2CC(=O)c3c([nH]c(C(=O)OCC4CCCCC4)c3C)C2)cc(OC)c1OC (stereo not drawn) was read as DT40 TDP1 no CPT 1.6µM*, TDP1 block 3% and TDP1 cell CPT 1.3µM*.
Screening O=C(N/N=C/c1cc2c3c(c1O)CCCN3CCC2)c1ccccc1O returned IL1B secr inh 221, CtBP-E1A inh -66*, DT40 TDP1 no CPT 4.6µM*, TDP1 block 13%, TDP1 cell CPT 3.7µM* and Six1-Eya2 blk -90*.
CC(=O)/C(=N/Nc1ccccc1[N+](=O)[O-])N1CCCc2ccccc21 was read as CtBP-E1A inh -75*, DT40 TDP1 no CPT -10%, TDP1 block 11%, TDP1 cell CPT 6% and Six1-Eya2 blk -74*.
Screening O=C(Nc1ccccc1)OCCOc1ccccc1 returned IL1B secr inh -8, CtBP-E1A inh -2, DT40 TDP1 no CPT inconclusive, TDP1 block 0%, TDP1 cell CPT -16% and Six1-Eya2 blk -2.
